# Screens: PubChem, National Center for Advancing Translational Sciences (NCATS)
# Only some compounds are listed: those with a hit (about 3.2% of all), similar ones and a draw of the others.
# GLP-1R inv ag = acts as inverse agonist at human GLP-1 receptor. P43220. HEK293 GLP-1R CRE-luciferase, luminescence, 24 h; GLP-1R form is constitutively active. Potency, µM (doses to about 38.3 µM), without a hit: at the highest dose activity change, negative = inhibition, hits mostly inhibitors. actives 1.6% (n = 410,000); further: on the % scale 0 is the no-effect control and ±100 the full control effect; nearly all actives have a fitted effect of over 55% in size
# Target sequence (P43220 whole entry, looked up): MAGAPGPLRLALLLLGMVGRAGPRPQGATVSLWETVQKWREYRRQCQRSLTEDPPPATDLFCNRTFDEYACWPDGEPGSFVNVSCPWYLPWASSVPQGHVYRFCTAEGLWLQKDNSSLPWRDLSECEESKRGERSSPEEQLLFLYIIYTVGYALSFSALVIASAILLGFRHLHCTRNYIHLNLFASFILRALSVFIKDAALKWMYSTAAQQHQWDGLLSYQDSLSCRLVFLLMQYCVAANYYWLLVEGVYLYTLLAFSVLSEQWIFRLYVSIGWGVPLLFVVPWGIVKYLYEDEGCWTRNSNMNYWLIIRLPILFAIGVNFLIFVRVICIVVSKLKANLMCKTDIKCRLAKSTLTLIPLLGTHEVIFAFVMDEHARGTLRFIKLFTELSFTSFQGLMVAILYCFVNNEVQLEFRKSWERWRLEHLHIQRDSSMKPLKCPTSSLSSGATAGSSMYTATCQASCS
#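 Seeding at 200 cells/uL, 12 h culture, 24 hr compound treatment, then luciferase reagent and a luminescence read; cells are HEK293 stably expressing a constitutively active GLP-1R plus cAMP-responsive luciferase.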
# ClpP mod = qHTS Assay for Activators of ClpP; ATP-dependent Clp protease proteolytic subunit (Bacillus subtilis (strain 168)), P80244; purified B. subtilis ClpP, FRET peptide cleavage, 20 min; Potency, µM (highest dose often 57.5 µM), for inactives: top-dose activity change, negative = active; actives 1.9% (n = 340,000); AID 651965, 2013; active means well fitted falling curve with a large enough effect; inconclusive means small, poorly fitted or top-dose-only effect; inactive means no such curve, though single readings can be large or run the other way; further: the source files actives as falling curves though it sought activators and does not explain the sign; nearly all actives have a fitted effect of over 65% in size
# Target sequence (P80244 whole entry, looked up): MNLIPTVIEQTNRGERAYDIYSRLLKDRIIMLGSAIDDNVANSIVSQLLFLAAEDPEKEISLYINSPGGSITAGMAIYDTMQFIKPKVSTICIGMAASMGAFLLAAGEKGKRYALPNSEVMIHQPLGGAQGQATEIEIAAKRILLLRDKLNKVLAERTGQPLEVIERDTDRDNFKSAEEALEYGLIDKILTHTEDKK
#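 Buffer: 100 mM Tris/HCl pH8, 100 mM KCl, 0.05% low protease BSA, 2.5% glycerol, 0.01% Tween-20. ClpP 10 microg/mL final; 20 min RT; delta FRET normalized to ADEP and DMSO controls.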
# HEK293 tox = cytotoxic in the GLP-1 receptor inverse agonist counter-screen | HEK293 cAMP-luciferase reporter cells, luminescence, 24 h | Potency, µM (top dose mostly 38.3 µM), inactives show at the highest dose activity change, negative = inhibition, actives largely listed as inhibitors | actives 0.13% (n = 410,000) | AID 624418;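 further: loss of luciferase light is scored as toxicity; on the % scale 0 is the no-effect control and ±100 the full control effect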
#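 1536-well qHTS counterscreen of the MLSMR; 200 cells/uL, 12 h pre-incubation, 23 nL cpd, 24 h at 37 deg C 5% CO2, luciferase detection reagent, 12 min RT, luminescence. Inhibition = undesired.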
# GLP1R ag = GLP-1 receptor (human) agonism; P43220; HEK293 GLP-1R CRE-luciferase, luminescence, 4-6 h; cells express a hypersensitive GLP-1R form; Potency, µM (titrated, usually from 45.6 µM), for inactives: at the top dose activation, actives largely listed as activators; actives 0.007% (n = 380,000); further: % of control where 0% means no effect
# Active calls of the source: *; ? = inconclusive; / = not tested or not shown; [ ] = dose if it differs, or a comment. Unless noted, the call rests on the fitted dose curve; in most records, active means well fitted curve in the direction sought with a large enough effect; inconclusive means small, poorly fitted or top-dose-only effect, or another doubt; inactive means no such curve, though single readings can be large; an effect the other way counts as inactive or inconclusive. Potency means the concentration at half of the fitted maximal effect.
SMILES,GLP-1R inv ag,ClpP mod,HEK293 tox,GLP1R ag
COc1ccc(CCSc2n[nH]c(C(C)C)n2)cc1,/,0%,/,/
CCn1nc(-c2ccccc2)c(-c2ccccc2)c(C(=O)Nc2ccc(NC(C)=O)cc2)c1=O,-1%,0%,1%,/
Cc1ccc(Sc2ccc(N3CCC(C(=O)Nc4ccc(C)c(F)c4)CC3)nn2)cc1,6%,-2%,6%,0%
COc1cc(OC)c(OC)cc1/C=N/NC(=S)NCC1CCCO1 (centres undefined),12%,32µM*,?,25%
CCn1nc(NC(=O)C(C)(C)C)c2cc3cccc(C)c3nc21,10µM*,-12%,187%,6%
CC12CC(NC(=O)N1c1cccc(C(=O)NCc3ccc4c(c3)OCO4)c1)c1cc(Cl)ccc1O2 (centres undefined),1.6µM*,-1%,?,-5%
COc1cccc(NC(=O)CN(C)C(=O)C23CC4CC(CC(Cl)(C4)C2)C3)c1,7.9µM*,-1%,-14%,2%
CCCCNC(=O)CNC(=S)N(Cc1ccccc1)Cc1cccs1,5µM*,/,2%,11%
Cc1c(C)c2ccc(OCC(=O)Nc3ccccn3)c(C)c2oc1=O,10µM*,4%,19%,-5%
Cc1ccc(NC(=O)CN2CCN(S(=O)(=O)c3cccs3)CC2)cc1S(=O)(=O)N(C)C,?,32µM*,0%,2%
Cc1ccc(/C=N/Nc2cc(C)nc(NCc3ccccc3)n2)cc1,2.8µM*,/,-15%,14%
COc1cccc(CNC(=O)c2ccc3nc(-c4ccccc4)c(-c4ccccc4)nc3c2)c1OC,26%,?,-17%,/
OC(COc1ccc(Cl)cc1)CN1CCN(c2ccccn2)CC1 (centres undefined),?,-1%,10%,-4%
CC(=O)c1ccc(S(=O)(=O)Nc2cccc(-c3ccc(N4CCCCCC4)nn3)c2)cc1,?,1%,-18%,/
O=S(=O)(Nc1ccc(-c2ccc(N3CCCC3)nn2)cc1)c1ccc(OC(F)(F)F)cc1,?,-10%,-6%,/
CN1CCN(C(=S)c2cn(Cc3cccc(F)c3)c3ccccc23)CC1,?,-1%,-13%,10%
COc1ccc(C(=O)Nc2ccc(-c3nc4ccccc4s3)c(Cl)c2)cc1Cl,0%,4%,5%,2%
CCC(=O)NC(c1ccccc1Cl)c1c(O)ccc2ccccc12 (centres undefined),?,-27%,-16%,-9%
Nc1c(S(=O)(=O)c2ccccc2)c2nc3ccccc3nc2n1/N=C/c1ccco1,7%,11µM*,10%,-16%
O=C(CN(Cc1ccco1)Cc1ccco1)Nc1cc(S(=O)(=O)N2CCCCC2)ccc1Cl,10µM*,1%,-3%,-3%
CCNc1nc2c(c(=O)[nH]c(=O)n2C)n1CC(O)COc1ccc(Cl)cc1Cl (centres undefined),?,1%,?,/
CCN(C(=O)CSc1nnc(-c2cccs2)n1N)c1c(N)n(Cc2ccccc2)c(=O)[nH]c1=O,7%,35µM*,3%,5%
COc1ccc(N2CCN(S(=O)(=O)CCNC(=O)COc3ccccc3)CC2)cc1,-13%,18µM*,3%,2%
COc1ccc(-c2ccc(-c3noc(C)n3)c(OC)n2)cc1,49%,14µM*,1%,-1%
Cc1cc2oc3c(c(=O)c2cc1C)C1(C(=O)N(C)c2ccccc21)N(CCO)C3=O (centres undefined),9%,-1%,-4%,/
SMILES,GLP-1R inv ag,ClpP mod,HEK293 tox,GLP1R ag
CC(C)CNc1oc(-c2ccccc2Cl)nc1C#N,-32%,/,7%,32%
Cc1ccc(OCC(=O)N(Cc2ccco2)C2CCS(=O)(=O)C2)cc1C (centres undefined),-16%,-1%,-3%,-4%
O=C(Cn1cc(SCc2ccc(C(F)(F)F)cc2)c2ccccc21)N1CCOCC1,?,0%,-7%,/
CCOc1ccc(N2CC(C(=O)N3CCN(c4ccccn4)CC3)CC2=O)cc1 (centres undefined),-14%,20µM*,16%,1%
CSc1cccc(NC(=O)Nc2ccccc2OCc2cc(=O)n3cc(C)ccc3n2)c1,7%,274%,-2%,/
COc1ccccc1C(=O)Nc1ccc(Oc2ncnc3sc(-c4ccccc4)cc23)cc1,-8%,10µM*,7%,-7%
Fc1cccc2sc(Nc3nc4cc5c(cc4s3)OCO5)nc12,4%,14µM*,83%,-14%
COc1cc(/C=C/C(=O)Nc2nnc(C(C)(C)C)s2)cc(OC)c1OC,10%,32µM*,-7%,1%
O=C(NCCC1=CCCCC1)c1cc(COc2ccc(F)cc2Cl)on1,5µM*,1%,-11%,3%
Cc1ccccc1C(=O)N(Cc1nc2ccccc2c(=O)[nH]1)C1CCCC1,13µM*,/,-7%,8%
C=CCSc1nc2ccccc2c(=O)n1C1CCOC(C)(C)C1 (centres undefined),10µM*,/,4%,12%
O=C1C(=Cc2ccc(Cl)cc2)Cc2ccccc21,12%,3%,4%,3%
COc1ccc(NC(=O)CCc2c(C)nc3nc(CNC(=O)OC(C)(C)C)nn3c2C)cc1OC,19%,0%,9%,/
COc1ccc(NC(=O)CSc2cn(CC(=O)N3CCOCC3)c3ccccc23)cc1OC,3%,-3%,6%,/
COc1cc(C)cc2oc(=O)c(CC(=O)NCCc3ccc(Cl)cc3)c(C)c12,16%,3%,-1%,/
O=C(O)C1CCCC1,/,-26%,/,/
O=C(Cn1ncc2c3ccccc3n(Cc3ccccc3F)c2c1=O)NCc1ccccc1Cl,8%,-1%,0%,/
Cc1cc(S(=O)(=O)n2ccnc2C(C)C)cc([N+](=O)[O-])c1C,8%,-1%,20%,/
CCCCN1C=C(C(=O)OC)C(c2ccccc2C(F)(F)F)C(C(=O)OC)=C1,-19%,32µM*,30%,-4%
Cc1cc(C)cc(OCCSc2nc3ccc(NC(=O)c4cccs4)cc3s2)c1,10µM*,0%,7%,/
O=C(O)c1ccc2cccc(Cl)c2c1O,-13%,18µM*,11%,1%
CCC[C@]1(CCc2ccccc2)CC(O)=C([C@H](CC)c2cccc(NS(=O)(=O)c3ccc(C(F)(F)F)cn3)c2)C(=O)O1,/,/,/,-1%
COc1ccc(C(=O)c2sc(NC(C)C)nc2N)cc1OC,1%,25µM*,-26%,-39%
Cc1ccc(Cl)cc1NC(=O)C(NS(=O)(=O)c1ccc2c(c1)CCC(=O)N2)c1ccccc1 (centres undefined),1%,0%,1%,/
CCCOc1ccc(C(=O)C(CN2CCCC2)c2ccccc2)cc1 (centres undefined),?,1%,?,4%
Cc1nnc(NCc2ccco2)c2ccccc12,5%,25µM*,14%,17%
